According to PubChem BioAssay AID504834 (National Center for Advancing Translational Sciences (NCATS), 2011):
Hit rate of the full screen: of about 320,000 compounds, about 22,000 (6.9%) were called active. Roughly 27% stayed inconclusive and do not appear here. Many of the other results were omitted from the sample, so actives are more common in it than they were. A number with no mark means an inactive call. Calls follow the shape of the dose curve; as a rule, active = well fitted inhibition curve with a large enough effect; inconclusive = small, poorly fitted or top-dose-only effect, or another doubt; inactive = no such curve, though single readings can be large or run the other way.

Assay: Primary qHTS for delayed death inhibitors of the malarial parasite plastid, 96 hour incubation
Conditions: P. falciparum luciferase reporter growth; series mostly up to 28.7 µM; activity change, negative = inhibition: at the top concentration
Outline: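 Delayed-death screen, second-generation endpoint: infected erythrocytes, 2% hematocrit, 0.05% parasitemia final; 96 hours at 37 C, 5% CO2; luciferase detection reagent; luminescence decrease equals reduced growth.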
% is scaled to controls: 0 for no effect and ±100 for the full control effect; potency is read from the fitted curve at half-maximal effect.

Row | SMILES | activity change, negative = inhibition [%] | Potency
1 | COc1ccc(N(CCC(=O)NCCc2ccccc2)S(=O)(=O)c2ccc(C)cc2C)cc1 | 28 | 
2 | O=C(NC(C(=O)NCCN1CCOCC1)C12CC3CC(CC(C3)C1)C2)C1CCCCC1 (stereo not drawn) | -25.7 | 
3 | CCOC(=O)c1sc2nc(C)[nH]c(=O)c2c1C | -1.31 | 
4 | NC(=O)COC(=O)c1ccc2c(c1)C(=O)N(Cc1ccco1)C2=O | 18.5 | 
5 | O=C(NCC#CCSc1nnc(-c2cccc3ccccc23)o1)c1cccs1 | -16.4 | 
6 | O=C(N/N=C/c1ccco1)c1csc2c1CCCC2 | 1.77 | 
7 | CN(Cc1ccccc1)S(=O)(=O)c1nnc(NC(=O)c2ccccc2F)s1 | 94.1 | 
8 | COc1ccc(C2CC(c3cccs3)=NN2C(=O)CCC(=O)O)cc1OC (stereo not drawn) |  | 2.62 µM (active)
9 | COCC(=O)N1CCc2ccc(NC(=O)c3ccccc3Cl)cc2C1 | -37.8 | 
10 | CC(=O)Nc1ccc(Nc2nc3c(S(=O)(=O)c4ccc(C)c(C)c4)nnn3c3ccccc23)cc1 | 25 | 
11 | Cc1cc2ccccc2n1CCC(=O)O | 29 | 
12 | CCc1noc(C)c1C(=O)NNC(=O)c1ccc(F)cc1 | 12.7 | 
13 | CN(c1ccccc1)S(=O)(=O)c1ccc(Cl)c(C(=O)NCCc2c[nH]c3ccccc23)c1 |  | 9.28 µM (active)
14 | CC(C)CN(C(=O)Cn1c(=O)cnc2ccccc21)C1CCS(=O)(=O)C1 (stereo not drawn) | 0.302 | 
15 | CCCCCn1c(=O)[nH]c2cc(C(=O)NCCCN3CCCCC3C)ccc2c1=O (stereo not drawn) | 11.9 | 
16 | COc1cc(C(=O)NC(=S)NCc2ccco2)cc(OC)c1OC | 0 | 
17 | COC(=O)c1ccc(COC(=O)c2c(C)nn(Cc3ccccc3Cl)c2Cl)o1 | -79.4 | 
18 | COc1ccc(S(=O)(=O)N2CCOCC2)cc1NC(=O)COc1ccccc1 | -0.938 | 
19 | O=C(CSc1nnc(SCc2ccc(F)cc2)s1)Nc1ccc(C(=O)O)cc1 | 175 | 
20 | COc1cc(NC(=O)c2cncc(-c3ccc(C#N)cc3)c2)cc(C(=O)Nc2cccc(C(F)(F)F)c2)c1 |  | 6.57 µM (active)
21 | CCC(C)N(C)C1CCN(C(=S)Nc2ccc(OC)cc2)CC1 (stereo not drawn) | -7.01 | 
22 | CCOC(=O)c1nnn(-c2nc(OC)nc(N(C)C)n2)c1-c1ccccc1 |  | 2.33 µM (active)
23 | Cc1ccc(Cn2c(C)c3cnn(CC(=O)NCc4ccccn4)c(=O)c3c2C)cc1 | 31.5 | 
24 | CC1(C)NC(=O)N(CC(=O)N2CCN(S(=O)(=O)c3ccccc3F)CC2)C1=O | -1.59 | 
25 | N/C(=N\OC(=O)N1c2ccccc2Sc2ccccc21)c1ccc(Br)cc1 |  | 10.4 µM (active)
26 | COc1ccc(C2N=C(N)N=C(N)N2c2ccccc2)cc1OC (stereo not drawn) |  | 2.62 µM (active)
27 | COc1ccccc1CCCNC(=O)C1CCC(=O)N(CCN2CCOCC2)C1 (stereo not drawn) | 6.7 | 

Row | SMILES | activity change, negative = inhibition [%] | Potency
28 | CCCCOc1ccc(NC(=O)[C@@H]2CCCN2C(=O)C2CCN(S(=O)(=O)c3ccc(C)cc3)CC2)cc1 |  | 11.7 µM (active)
29 | O=C(COc1cccc(-n2cnnn2)c1)NCCC1=CCCCC1 |  | 10.4 µM (active)
30 | CCn1c(SCC(=O)Nc2sc(C)c(C)c2C#N)nnc1C1CC1 | 4.09 | 
31 | Cc1ccc(C(=O)NNC(=O)C(C)Oc2ccc3ccccc3c2)o1 (stereo not drawn) | 0.752 | 
32 | CCOC(=O)C1CCCN(C(=O)/C=C/c2ccc(OC)cc2)C1 (stereo not drawn) | 35.4 | 
33 | Cc1ccc(-c2nc(CSCC(=O)NC3CCN(Cc4ccccc4)CC3)c(C)o2)cc1 | -10.5 | 
34 | O=C(CCc1ccccc1Cl)Nc1ccc(S(=O)(=O)Nc2nccs2)cc1 | 0.156 | 
35 | CN(C)c1cccc(C(=O)N2CCC(n3nccc3NC(=O)C3CCOC3)CC2)c1 (stereo not drawn) | 16.6 | 
36 | COc1cccc(CNS(=O)(=O)c2ccc3c(c2)N(C(C)=O)CCS3)c1 | 16.7 | 
37 | Cc1ccc(S(=O)(=O)N(CC(O)CN2C(=O)NC(C)(C)C2=O)c2cccc([N+](=O)[O-])c2)cc1 (stereo not drawn) | 3.55 | 
38 | Cc1ccc(C2C3=C(Nc4[nH]n(-c5ccccc5)c(=O)c42)c2ccccc2C3=O)cc1 (stereo not drawn) |  | 11.7 µM (active)
39 | O=C(NCCS(=O)(=O)N1CCN(c2ccc(F)cc2)CC1)c1ccc2c(c1)OCO2 | 23.3 | 
40 | COc1ccc(NC(=O)COc2ccc(C(=O)c3ccc(F)cc3)cc2)cc1S(N)(=O)=O | -26.2 | 
41 | CN1CCN(c2ccccc2NC(=O)COc2ccc(C3CCCCC3)cc2)CC1 | 32.9 | 
42 | CCOC(=O)c1cccc(NC(=O)C2CCN(c3ncnc4c3nc3n4CCCCC3)CC2)c1 |  | 10.4 µM (active)
43 | Cc1cc(N=Nc2ccc3ccccc3c2)ccc1O | 85.3 | 
44 | COc1ccccc1CCNC(=O)c1c(C)nn(CC(C)C)c1Cl | 2.72 | 
45 | Cc1cc(=O)oc2c(C)c(OCC(=O)N3CCN(Cc4ccc5c(c4)OCO5)CC3)ccc12 | 11.4 | 
46 | CCOC(=O)c1c(NC(=S)NC(=O)/C=C/c2cccs2)sc(C)c1C | 0 | 
47 | CSc1ncccc1C(=O)Nc1ccc(C)cn1 | 43.7 | 
48 | Cc1ccc(Cl)c(OCC(=O)N2CCc3ccccc3C2)c1 | -26.9 | 
49 | O=c1c2ccccc2cnn1Cc1n[nH]c(=S)n1-c1ccccc1F | 24.1 | 
50 | COc1cccc2c(=O)n(CC(=O)N3CCCCCC3)ccc12 | -12.4 | 
51 | C/C=C(\C)C(=O)N1CC2(CC(c3cccc(NC(=O)CCCCC)c3)=NO2)C[C@@H]1C(N)=O (stereo partly drawn) | 23.1 | 
52 | Cc1ccc(S(=O)(=O)N(CC(=O)Nc2cccc([N+](=O)[O-])c2)Cc2ccc(Cl)cc2)cc1 | 35.2 | 
53 | Cc1ccccc1C1CC(c2cccs2)=NN1S(C)(=O)=O (stereo not drawn) | -23.6 | 
